From PubChem BioAssay (EPA / NIEHS)
Active and inactive are the calls of the source. The calls were made as follows: active = hit-call score of the fitted dose curve at least 0.9, where 1 is the maximum; inactive = score below 0.9.

How the values were obtained:
[1] = molecular target: Nuclear respiratory factor 1 (Homo sapiens) (UniProt Q16656); assay: ATG_NRF1_CIS: Attagene CIS-FACTORIAL HepG2 Assay for human Nuclear Respiratory Factor 1 (NRF1) Orphan Gene (AID 2282987); settings: HepG2 NRF1 cis-element reporter, Attagene multiplex; actives raise or lower the signal
Chain of Nuclear respiratory factor 1 (Homo sapiens) (Q16656 whole entry, looked up): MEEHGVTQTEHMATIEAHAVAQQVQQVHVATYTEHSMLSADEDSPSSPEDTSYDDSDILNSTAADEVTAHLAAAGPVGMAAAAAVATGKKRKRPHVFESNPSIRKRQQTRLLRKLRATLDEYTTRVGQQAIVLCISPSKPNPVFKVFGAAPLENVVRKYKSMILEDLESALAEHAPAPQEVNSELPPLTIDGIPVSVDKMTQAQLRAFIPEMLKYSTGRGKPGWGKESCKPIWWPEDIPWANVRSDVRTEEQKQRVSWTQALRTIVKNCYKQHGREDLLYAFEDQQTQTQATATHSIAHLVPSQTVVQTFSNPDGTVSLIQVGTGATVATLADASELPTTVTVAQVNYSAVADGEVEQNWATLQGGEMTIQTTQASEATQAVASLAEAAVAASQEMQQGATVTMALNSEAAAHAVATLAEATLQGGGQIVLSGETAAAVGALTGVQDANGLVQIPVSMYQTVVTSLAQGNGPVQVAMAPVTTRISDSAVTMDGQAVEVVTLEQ
In short: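 Transcriptional reporter readout, one component of a 52-endpoint multiplexed HepG2 panel. Exposure 24 h; mRNA detected via RT-PCR and fluorescent capillary electrophoresis; fitting in both directions against DMSO.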

[2] = ATG_NFI_CIS: Attagene CIS-FACTORIAL HepG2 Assay for human Nuclear Factor I (NFI) (AID 2282989); settings: HepG2 cis-regulatory reporter, NFI response element transcription; actives raise or lower the signal
In short: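 HepG2 cells transiently transfected with cis-element-driven multiplexed reporter transcription units, dosed for 24 h. Reporter mRNA quantified by RT-PCR, fluorescent labelling, HpaI digestion and capillary electrophoresis; bidirectional fit versus DMSO baseline.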

[3] = molecular target: Myc proto-oncogene protein (Homo sapiens) (UniProt P01106); assay: ATG_Myc_CIS: Attagene CIS-FACTORIAL HepG2 Assay for human Myelocytomatosis (Myc) Proto-Oncogene Transcription Factor (AID 2282990); settings: HepG2, Attagene cis-reporter transcription factor activity; actives raise or lower the signal
Chain of Myc proto-oncogene protein (Homo sapiens) (P01106 whole entry, looked up): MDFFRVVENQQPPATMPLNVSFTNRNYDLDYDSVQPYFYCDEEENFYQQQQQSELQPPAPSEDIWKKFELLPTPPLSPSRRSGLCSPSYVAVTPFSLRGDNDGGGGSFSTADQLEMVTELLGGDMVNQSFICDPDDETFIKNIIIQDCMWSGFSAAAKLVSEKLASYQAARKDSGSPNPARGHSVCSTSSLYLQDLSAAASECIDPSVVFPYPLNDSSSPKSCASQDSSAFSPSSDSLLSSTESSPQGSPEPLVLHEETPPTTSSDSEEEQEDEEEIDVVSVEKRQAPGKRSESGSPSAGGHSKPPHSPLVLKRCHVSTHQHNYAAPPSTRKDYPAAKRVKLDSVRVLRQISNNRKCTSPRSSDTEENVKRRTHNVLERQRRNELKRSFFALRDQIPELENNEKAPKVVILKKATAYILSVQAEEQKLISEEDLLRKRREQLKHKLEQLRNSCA
In short: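 Multiplexed cis-reporter transcription in HepG2 cells after 24 h chemical treatment. Reporter mRNA measured by RT-PCR and capillary electrophoresis fluorescence; activity fitted bidirectionally against DMSO control.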

[4] = ATG_NF_kB_CIS: Attagene CIS-FACTORIAL HepG2 Assay for human Nuclear Factor Kappa B (NF-kB) (AID 2282991); settings: HepG2 Attagene cis-factorial NF-kB reporter mRNA; actives raise or lower the signal
In short: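 HepG2, transient multi-reporter transfection, cis promoter elements (endogenous TFs). 24 h exposure. Total RNA → RT → PCR → 6-FAM label → HpaI → CE. Gain/loss vs DMSO.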

[5] = ATG_NRF2_ARE_CIS: Attagene CIS-FACTORIAL HepG2 Assay for human Nuclear Factor Erythroid 2 Related Factor 2 (NFR2) response to Antioxidant Response Elements (ARE) (AID 2282992); settings: HepG2 Attagene ARE/NRF2 reporter, transcription factor activity; actives raise or lower the signal
In short: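 Transient MRTU transfection of HepG2; 24 h compound exposure; TriZol RNA, RT with oligo(dT), PCR, 6-FAM primer extension, HpaI cut, CE. Bidirectional fit vs DMSO.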

[6] = ATG_Oct_MLP_CIS: Attagene CIS-FACTORIAL HepG2 Assay for human Octamer-Binding Transcription Factor (Oct) (AID 2282993); settings: HepG2 Attagene cis-factorial Oct reporter, mRNA; actives raise or lower the signal
In short: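 HepG2 cells transiently transfected with cis-promoter-driven multiplexed reporter transcription units, dosed for 24 h. Reporter mRNA quantified by RT-PCR, fluorescent labelling, HpaI digestion and capillary electrophoresis; bidirectional fits versus DMSO baseline.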

Measured: AC50

C=C(C)C(=O)OCCOC(=O)C(=C)C
inactive: all assays above

N=C1C=CC(=C(c2ccc(N)cc2)c2ccc(N)cc2)C=C1
active: [1] 100 µM | [4] 41.1 µM | [5] 9.02 µM
inactive: all other assays above

CCOC(=O)CC(=O)c1ccccc1
inactive: all assays above

CCCCC(CC)COS(=O)(=O)O (stereo not drawn)
inactive: all assays above

CC(C)(C)C1CCC(=O)CC1
active: [6] 145 µM
inactive: all other assays above

CC(C)CO
inactive: all assays above

C=CCOC(=O)c1ccc(C(=O)OCC=C)c(C(=O)OCC=C)c1
active: [5] 36.1 µM
inactive: all other assays above

COc1cc(O)c(C(=O)c2ccccc2)cc1S(=O)(=O)O
inactive: all assays above

Cc1c(Cl)cccc1Cl
inactive: all assays above

Nc1ccc(O)c([N+](=O)[O-])c1
active: [4] 37.2 µM | [5] 57.9 µM
inactive: all other assays above

CC1=CC(C)C(C=O)CC1 (stereo not drawn)
active: [5] 14.1 µM
inactive: all other assays above

O=C(O)CCC(=O)O
inactive: all assays above

CN(C)Cc1cc(CN(C)C)c(O)c(CN(C)C)c1
inactive: all assays above

O=C(O)c1ccc2c(c1)C(=O)OC2=O
inactive: all assays above

CC(=O)OCc1ccccc1
inactive: all assays above

O=C1c2ccccc2C(=O)c2cc(S(=O)(=O)O)ccc21
active: [5] 100 µM
inactive: all other assays above

CCCCCCCCCCCCCc1ccccc1
inactive: all assays above

CC(C)CCOCc1ccccc1
inactive: all assays above

O=C1CCCCC1C1CCCCC1 (stereo not drawn)
inactive: all assays above

CCOc1ccc(NC(N)=O)cc1
inactive: all assays above

CCC(=O)C1CC(C(C)C)CC=C1C (stereo not drawn)
active: [5] 40.1 µM
inactive: all other assays above

CC(C)(CO)C(O)C(=O)NCCCO (stereo not drawn)
inactive: all assays above

N#Cc1ccc(C(c2ccc(C#N)cc2)n2cncn2)cc1
inactive: all assays above

CC1=NN(c2ccc(S(=O)(=O)O)cc2)C(=O)C1N=Nc1ccccc1 (stereo not drawn)
inactive: all assays above

Cc1ccc(C)c(OCCCC(C)(C)C(=O)O)c1
inactive: all assays above

CCCCOCCOC(=O)COc1ccc(Cl)cc1Cl
inactive: all assays above

CC(=O)CCC1=C(C)CCCC1(C)C
active: [5] 49.1 µM
inactive: all other assays above

CCCCCCCCCCCCC
inactive: all assays above

CC1=CCC2CC1C2(C)C (stereo not drawn)
inactive: all assays above

c1ccc(-c2nc3ccccc3[nH]2)cc1
active: [3] 26.1 µM
inactive: all other assays above

CCCCC(C=O)CC (stereo not drawn)
inactive: all assays above

CC(C)c1ccc2ncccc2c1
active: [5] 64.6 µM
inactive: all other assays above

CCCCCCCCCC[N+](C)(CCCCCCCCCC)CCC[Si](OC)(OC)OC
active: [3] 14.6 µM | [5] 16 µM
inactive: all other assays above
